Measurements published in PubChem BioAssay (NCATS).
Inconclusive results are not listed. Active and inactive are the calls of the source. The call rests on the fitted dose curve; in most records, active means well fitted inhibition curve with a large enough effect; inconclusive means small, poorly fitted or top-dose-only effect; inactive means flat fitted curve, though single readings scatter.

test: BET inhibitor-based combinations targeting novel dependencies in MECOM-rearranged (r) AML: AML-191 cell line (AID 2202236; further: nearly all actives have a fitted effect of over 35% in size;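 on viability (% of control): plate controls were vehicle wells for no effect and wells without cells for full effect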); conditions: AML-191 viability, CellTiter-Glo luminescence, 48 h; series mostly up to 46 µM; viability (% of control): at the top concentration
From the text: Ecotropic viral insertion site 1 (EVI1) is located on chromosome 3q26.2 as part of the MECOM (MDS and EVI1 complex) locus. Under normal hematopoiesis, EVI1 is a regulator of hematopoietic stem cell maintenance and self-renewal and EVI1 levels decrease as the cells differentiate. In approximately 5-10% of de novo acute myeloid leukemia (AML) EVI1 is aberrantly expressed, including Chromosomal inv(3)(q21;q26.2) or t(3;3)(q21;q26.2) alterations (MECOM-r) that account for about 50% of AML with EVI1 overexpression 31. AMLs with high levels of EVI1 have a poor prognosis and an overall survival time averaging between 10-14 months. EVI1 overexpression confers resistance in leukemia cells, highlighting the need to develop new targeted therapies for EVI1 overexpressing AMLs.
Here, we performed an unbiased chemical drug screening by evaluating the single agent activity of a collection of 2,480 oncology-focused, approved and investigational drugs (NCATS Mechanism Interrogation Plates, MIPE v5.0) against a panel of seven AML cell lines. These included four MECOM-r cell-lines (AML-191, AML-194, UCSD-AML1 and HNT-34) and three non-MECOM-r AMLs (MV4-11, OCI-AML3 and SET-2). Exploiting the mechanistic redundancy built in the library, we identified target-level sensitivities in MECOM-r AML cells and relative activity as compared to other AML subtypes.
A collection of 2480 mechanistically annotated dugs (MIPE v5.0) was used to screen four 3q26.2 rearranged AML cell lines and three non-3q26.2 rearranged AML cell lines. This library purposely exploits redundancy by including multiple inhibitors of key onco-targets, while simultaneously encompassing mechanistic diversity, targeting more than 800 distinct mechanisms of action. Briefly, cells were seeded in 5 uL of growth media using a Multidrop Combi dispenser into 1536 well white polystyrene tissue culture treated plates (Corning) at a density of 500cells/well. For each cell-line, for each of the 2480 drugs in MIPE v5.0 library, an 11-point dose curve was generated via a 1536 pin-tool. Plates were incubated for 48 hr at standard incubator conditions, covered by a stainless steel gasketed lid to prevent evaporation. Cell viability was determined by luminescence based, Cell Titer Glo assay (Promega). In detail, 3 uL of Cell Titer Glo were added to each well and plates were incubated at room temperature for 15 min with a stainless-steel lid in place. Luminescence readings were taken using a Viewlux (PerkinElmer) with a 2 s exposure time per plate. Compound dose-response curves were normalized to DMSO and empty well controls on each plate. Quantitative drug activity data from dose-response curves was determined utilizing area Under the Curve (AUC) and Z-transformed AUC (Z-AUC, a mean-centering transformation applied to each individual cell-line screened).
Potency means the concentration at half of the fitted maximal effect.

Row | Compound | Potency | viability (% of control)
1 | N=c1c2c(-c3ccccc3)c(-c3ccccc3)n(Cc3ccccc3)c2ncn1C1CCC(O)CC1 (stereo not given) | 2630 nM (active) | 
2 | COC1=C[C@@H]2[C@@H]3Cc4ccc(OC)c(O)c4[C@]2(CCN3C)CC1=O |  | 98.5% (inactive)
3 | C[C@]12CC[C@H](O)CC1=CC[C@@H]1[C@@H]2CC[C@]2(C)C(=O)CC[C@@H]12 |  | 98.5% (inactive)
4 | O=P1(N(CCCl)CCCl)NCCCO1 (stereo not given) |  | 107% (inactive)
5 | CCOC(=O)c1c(C(C#N)=CN)c2ccc(Cl)c(Cl)c2n1C |  | 88.4% (inactive)
6 | CN1C(=O)COc2c(C(=O)NC3CN4CCC3CC4)cc(Cl)cc21 (stereo not given) |  | 103% (inactive)
7 | COc1cc([C@@H]2c3cc4c(cc3[C@@H](O)C3COC(=O)C32)OCO4)cc(OC)c1O (stereo not given in full) | 296 nM (active) | 
8 | CO[C@H]1CCC(O[C@H]2C[C@H]([C@]3(C)CC[C@]4(C[C@H](O)[C@@H](C)[C@@H]([C@@H](C)/C=C(\C)C(=O)[C@H](C)C[C@H](C)C(=O)O)O4)O3)O[C@]3(O[C@@H]([C@H]4O[C@@](O)(CO)[C@H](C)C[C@@H]4C)C[C@@H]3C)[C@@H]2C)O[C@@H]1C (stereo not given in full) | 1660 nM (active) | 
9 | Cc1[nH]nc2ccc(-c3cncc(OC[C@@H](N)Cc4c[nH]c5ccccc45)c3)cc12 | 833 nM (active) | 
10 | CCN1CCN(C(=O)Cc2ccc(Nc3ncc(F)c(Nc4ccc(C(=O)Nc5ccccc5Cl)cc4)n3)cc2)CC1 | 6610 nM (active) | 
11 | Cc1sc2c(c1C)C(c1ccc(Cl)cc1)=N[C@@H](CC(=O)OC(C)(C)C)c1nnc(C)n1-2 | 662 nM (active) | 
12 | COC1(CS(=O)c2ccccc2)CCN(CCc2c[nH]c3ccc(F)cc23)CC1 (stereo not given) |  | 103% (inactive)
13 | CCOP(=O)(OCC)C(C)NC(=O)N(CCCl)N=O (stereo not given) |  | 106% (inactive)
14 | COC[C@@H](NC(C)=O)C(=O)NCc1ccccc1 |  | 115% (inactive)
15 | C[C@]12CC[C@H]3[C@@H](CCC4=CC(=O)CC[C@@]43C)[C@H]1CC[C@H]2OC(=O)CCC1CCCC1 |  | 100% (inactive)
16 | COC[C@H]1OC(=O)c2coc3c2[C@@]1(C)C1=C(C3=O)[C@@H]2CC[C@H](O)[C@@]2(C)C[C@H]1OC(C)=O | 7420 nM (active) | 
17 | O=c1[nH]c2ccccc2n1CCCN1CCC(n2c(=O)[nH]c3cc(Cl)ccc32)CC1 |  | 99.8% (inactive)
18 | C[C@@H]1CN(Cc2ccc(F)cc2)CCN1C(=O)COc1ccc(Cl)cc1NC(N)=O | 7420 nM (active) | 
19 | O=C(O)CNC(=O)C1C(=O)N(C2CCCCC2)C(=O)N(C2CCCCC2)C1=O |  | 96.5% (inactive)
20 | O=S(=O)(F)Cc1ccccc1 |  | 106% (inactive)

Row | Compound | Potency | viability (% of control)
21 | C/C(=C\c1csc(C)n1)[C@@H]1C[C@@H]2O[C@@H]2CCC[C@H](C)[C@H](O)[C@@H](C)C(=O)C(C)(C)[C@@H](O)CC(=O)O1 | 23.5 nM (active) | 
22 | CC1(C)CC(O)CC(C)(C)N1O |  | 95.7% (inactive)
23 | Cc1cc(SCc2sc(-c3ccc(C(F)(F)F)c(F)c3)nc2C)ccc1OCC(=O)O |  | 87.3% (inactive)
24 | O=C(N[C@H]1CN2CCC1CC2)c1ccc(Cl)cc1 |  | 107% (inactive)
25 | CC(N[C@H]1C[C@@H]1c1ccccc1)c1ccc2c(c1)OCCO2 (stereo not given in full) |  | 97.4% (inactive)
26 | C/C(=C\c1csc(C)n1)[C@@H]1C[C@@H]2O[C@]2(C)CCC[C@H](C)[C@H](O)[C@@H](C)C(=O)C(C)(C)[C@@H](O)CC(=O)O1 | 10.5 nM (active) | 
27 | CC1=C2C[C@H]3[C@@H](CC=C4C[C@@H](O)CC[C@@]43C)[C@@H]2CC[C@]12O[C@@H]1C[C@H](C)CN[C@H]1[C@H]2C |  | 105% (inactive)
28 | Cc1cccc(C)c1NC(=O)CN1CCCC1=O |  | 105% (inactive)
29 | C/C=C(/C)C(=O)O[C@H]1C(C)=C2[C@H]([C@@H]1OC(=O)CCCCCCC)[C@@](C)(OC(C)=O)C[C@H](OC(=O)CCC)[C@@]1(O)[C@H]2OC(=O)[C@@]1(C)O | 417 nM (active) | 
30 | CC1(N2CCC(n3c([C@@H]4CCCNC4)nc4ccccc43)CC2)CCCCCCC1 | 20900 nM (active) | 
31 | O=C(Nc1ccncc1)C(=O)c1cn(Cc2ccc(Cl)cc2)c2ccccc12 | 263 nM (active) | 
32 | C[C@@]12OC(=O)[C@]1([C@@H](O)[C@@H]1C=CCCC1)NC(=O)[C@@H]2CCCl | 26.3 nM (active) | 
33 | Cc1ccccc1-n1c(Cn2cnc3c(N)ncnc32)nc2cccc(C)c2c1=O |  | 89.1% (inactive)
34 | CC(C)(O)/C=C\C(=O)[C@](C)(O)[C@H]1[C@H](O)C[C@]2(C)[C@@H]3CC=C4[C@@H](C=C(O)C(=O)C4(C)C)[C@]3(C)C(=O)C[C@@]12C | 93.4 nM (active) | 
35 | COc1cc(C)[nH]c(=O)c1CNC(=O)c1c(C)n([C@H](C)C2CCN(CC(F)(F)F)CC2)c2ccccc12 |  | 95.7% (inactive)
36 | O=P1(NCCCl)OCCCN1CCCl (stereo not given) |  | 113% (inactive)
37 | C[C@]12CCC(=O)C(O)=C1CC[C@@H]1[C@@H]2CC[C@]2(C)C(=O)CC[C@@H]12 |  | 85.3% [at 92.2 µM] (inactive)
38 | C/C1=C/C[C@@H](/C(C)=C/c2csc(C)n2)OC(=O)C[C@H](O)C(C)(C)C(=O)[C@H](C)[C@@H](O)[C@@H](C)CCC1 | 83.3 nM (active) | 
39 | C/C=C(\C)C(=O)N[C@@H](c1ccccc1)[C@@H](O)C(=O)O[C@H]1C[C@@]2(O)[C@@H](OC(=O)c3ccccc3)[C@@H]3[C@]4(OC(C)=O)CO[C@@H]4C[C@H](O)[C@@]3(C)C(=O)[C@H](OC(C)=O)C(=C1C)C2(C)C | 46.8 nM (active) | 
40 | CCOc1ccccc1-n1c(C(C)N2CCN(C(=O)COc3ccc(Cl)cc3)CC2)nc2ccccc2c1=O (stereo not given) | 2630 nM (active) | 
